# Results reported in PubChem BioAssay (EPA / NIEHS).
# “And” between values parts separate entries of the source, which are not always exact repeats. Equal values may be shown once. Records with an inconclusive call do not appear. Some structures have more than one record in an assay (separate samples or runs), and their calls can disagree. The source made the active and inactive calls. How the source made its calls, unless noted: active means hit-call score of the fitted dose curve at least 0.9, where 1 is the maximum; inactive means score below 0.9.
# Columns and labels:
# [1] = target: Estrogen receptor (Homo sapiens) (UniProt P03372); test: CCTE_Deisenroth_AIME_384WELL_LUC_Active: CCTE's 384-well Estrogen Receptor Transactivation Assay with AIME metabolic competence (ERTA luciferase; metabolism positive), Deisenroth Lab (AID 2284030; active means hit-call score of the fitted dose curve at least 0.9, where 1 is the maximum)
# Sequence of Estrogen receptor (Homo sapiens) (P03372 whole entry, looked up): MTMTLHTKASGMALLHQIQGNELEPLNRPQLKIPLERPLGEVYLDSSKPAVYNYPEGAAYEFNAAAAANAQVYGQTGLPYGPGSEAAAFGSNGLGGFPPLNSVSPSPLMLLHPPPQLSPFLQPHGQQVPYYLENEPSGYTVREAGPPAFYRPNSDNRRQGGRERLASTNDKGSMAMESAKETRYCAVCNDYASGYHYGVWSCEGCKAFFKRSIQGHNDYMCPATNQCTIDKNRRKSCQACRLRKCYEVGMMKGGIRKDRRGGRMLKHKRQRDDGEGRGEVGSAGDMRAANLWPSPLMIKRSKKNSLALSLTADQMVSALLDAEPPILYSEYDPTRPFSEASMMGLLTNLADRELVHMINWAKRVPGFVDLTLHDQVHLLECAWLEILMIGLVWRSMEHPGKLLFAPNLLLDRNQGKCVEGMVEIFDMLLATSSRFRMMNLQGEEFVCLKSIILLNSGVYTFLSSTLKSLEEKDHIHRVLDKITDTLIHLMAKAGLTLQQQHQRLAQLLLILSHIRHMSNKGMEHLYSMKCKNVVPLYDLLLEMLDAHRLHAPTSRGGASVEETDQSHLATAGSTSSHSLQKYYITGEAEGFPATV
# How it was run: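 Chemicals (10-point, 0.002-200 uM) were first incubated 2 hours with alginate-immobilized induced male Sprague Dawley rat liver S9. The conditioned medium was then applied to VM7Luc4E2 cells for 24 hours, with ER luciferase induction read by luminescence relative to 17beta-estradiol.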
# [2] = CCTE_Deisenroth_AIME_384WELL_CTox_Active: Cytotoxicity Assessment (CTOX) in CCTE's 384-well Estrogen Receptor Transactivation Assay with AIME metabolic competence (metabolism positive), Deisenroth Lab (AID 2284037; active means hit-call score of the fitted dose curve at least 0.9, where 1 is the maximum;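 further: chemicals first conditioned 2 h by alginate-bound induced rat liver S9 before cells; activity means signal loss indicating cell death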)
# How it was run: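 Cytotoxicity in VM7Luc4E2 breast cells, 24 hour, measured as protease-substrate fluorescence loss, after 2-hour metabolic conditioning with induced rat hepatic S9 in alginate microspheres. Concentrations 0.002 - 200 uM, 10 points, bidirectional fitting.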
# [3] = target: Estrogen receptor (Homo sapiens) (UniProt P03372); test: CCTE_Deisenroth_AIME_384WELL_LUC_Inactive: CCTE's 384-well Estrogen Receptor Transactivation Assay without AIME metabolic competence (ERTA luciferase; metabolism negative), Deisenroth Lab (AID 2284038; active means hit-call score of the fitted dose curve at least 0.9, where 1 is the maximum;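 further: hits raise estrogen receptor luciferase signal so potencies reflect agonists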)
# How it was run: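 VM7Luc4E2 ER transactivation, luciferase bioluminescence after 24 h, using medium pre-incubated 2 h with S9-free alginate microspheres. Concentrations 0.002–200 uM; gain of signal fitted relative to 17beta-estradiol.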
# [4] = CCTE_Deisenroth_AIME_384WELL_CTox_Inactive: Cytotoxicity Assessment (CTOX) in CCTE's 384-well Estrogen Receptor Transactivation Assay without AIME metabolic competence (metabolism negative), Deisenroth Lab (AID 2284039; active means hit-call score of the fitted dose curve at least 0.9, where 1 is the maximum;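 further: cell viability via live-cell protease substrate cleaved to fluorescent probe; cells exposed 24 h to medium preincubated 2 h with alginate-water beads without S9; loss of fluorescence signal means loss of viability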)
# How it was run: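 Fluorescent protease-substrate viability readout after 24 h exposure of VM7Luc4E2 cells to conditioned medium. Chemicals (0.002–200 uM) first sat 2 h over alginate-water beads, no S9. Data fitted bidirectionally, loss of signal meaning viability loss.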
# [5] = target: Estrogen receptor (Homo sapiens) (UniProt P03372); test: CCTE_Deisenroth_AIME_384WELL_LUC_Shift: CCTE's 384-well Estrogen Receptor Transactivation Assay with AIME metabolic competence data shift (ERTA luciferase; difference in metabolism positive and negative), Deisenroth Lab (AID 2284041);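 further: shift is response with S9 minus without S9 so positive means metabolism raised ER signal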
# How it was run: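 Test chemicals (0.002–200 uM, 10-point) were pre-incubated 2 h with alginate microspheres containing phenobarbital/beta-naphthoflavone-induced male Sprague Dawley rat liver S9 or water, then medium was transferred to VM7Luc4E2 cells for 24 h luciferase readout; shift = S9-positive minus S9-negative normalized response.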
# [6] = CCTE_Deisenroth_AIME_96WELL_CTox_Active: Cytotoxicity Assessment (CTOX) in CCTE's 96-well Estrogen Receptor Transactivation Assay with AIME metabolic competence (metabolism positive), Deisenroth Lab (AID 2284028; active means hit-call score of the fitted dose curve at least 0.9, where 1 is the maximum)
# How it was run: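 Cytotoxicity in VM7Luc4E2 breast cells after 24 h exposure to medium from a 2 h metabolic pre-incubation with induced rat hepatic S9 in alginate microspheres; fluorescent live-cell protease readout, 10-point series 0.002–200 uM, n=4.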
# [7] = CCTE_Deisenroth_AIME_96WELL_CTox_Inactive: Cytotoxicity Assessment (CTOX) in CCTE's 96-well Estrogen Receptor Transactivation Assay without AIME metabolic competence (metabolism negative), Deisenroth Lab (AID 2284029; active means hit-call score of the fitted dose curve at least 0.9, where 1 is the maximum)
# How it was run: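 Metabolism-negative mode: alginate-water lids without rat S9, 2 h pre-incubation of 10-point series (0.002 - 200 uM). Conditioned medium on VM7Luc4E2 cells 24 h; loss of fluorescent live-cell protease signal marks cytotoxicity.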
# [8] = CCTE_Shafer_MEA_dev_firing_rate_mean: CCTE's Neural Network Formation Assay for Mean Firing Rate, Shafer Lab (AID 2284031);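 on AC50: curve fitted for loss of firing so AC50 reflects decreased mean firing rate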
# How it was run: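 Steps: seed rat cortical cells (1.5 x 10^5/well) with laminin on PEI-coated MEA; dose day 0; record DIV 5/7/9/12, full media and compound exchange after DIV 5 and 9 recordings; compute well-mean firing rate AUC.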
# [9] = CCTE_Shafer_MEA_dev_per_burst_spike_percent: CCTE's Neural Network Formation Assay for Percent of Spikes in a Burst, Shafer Lab (AID 2284032);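 on AC50: fitted as a decrease in burst spike percentage below DMSO baseline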
# How it was run: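 Value is trapezoidal AUC over recordings on days 5, 7, 9 and 12 of the well-mean fraction of spikes falling in single-electrode bursts; rat cortical cultures exposed continuously from plating, treatment renewed DIV 5 and 9, fitted downward against DMSO.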
# [10] = CCTE_Shafer_MEA_dev_active_electrodes_number: CCTE's Neural Network Formation Assay for Number of Active Electrodes, Shafer Lab (AID 2284040; active means hit-call score of the fitted dose curve at least 0.9, where 1 is the maximum;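 on AC50: potency for loss of active electrodes versus DMSO so lower counts are hits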)
# How it was run: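 Counts electrodes per well firing at least 5 spikes/min, recorded on days 5, 7, 9 and 12 in rat cortical cultures dosed continuously from plating (treatment refreshed DIV 5, 9). Value is the area under the curve over recordings, fitted downward relative to DMSO.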
# [11] = CCTE_Shafer_MEA_dev_burst_rate: CCTE's Neural Network Formation Assay for Burst Rate, Shafer Lab (AID 2284042);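 on AC50: potency for loss of burst rate below DMSO control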
# How it was run: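 Exposure ran continuously over 12 days of network development in rat cortical cultures, with compound refreshed during full media changes on DIV 5 and 9. Single-electrode bursts per recording time, well-mean over active electrodes, trapezoidal AUC across days 5–12, fitted downward relative to DMSO.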
# [12] = CCTE_Shafer_MEA_dev_bursting_electrodes_number: CCTE's Neural Network Formation Assay for Number of Bursting Electrodes, Shafer Lab (AID 2284043; active means hit-call score of the fitted dose curve at least 0.9, where 1 is the maximum;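 on AC50: potency is for loss of bursting electrodes relative to DMSO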)
# How it was run: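 Number of electrodes reaching ≥1 burst every 2 min was recorded at DIV 5, 7, 9 and 12 and collapsed as trapezoidal area under the curve. Cultures were rat cortical neurons on MEA plates, dosed continuously from plating with medium and treatment refreshed on DIV 5 and 9.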
# [13] = CCTE_Shafer_MEA_dev_per_burst_interspike_interval: CCTE's Neural Network Formation Assay for Burst Interspike Interval, Shafer Lab (AID 2284044);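 on AC50: potency for a decrease of within-burst interspike interval below DMSO level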
# How it was run: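 Primary rat cortical neurons on 48-well MEA plates, exposed from day 0 through day 12, treatment renewed at DIV 5 and 9. Within-burst interspike interval recorded days 5, 7, 9, 12, well-averaged, summarised as AUC; negative fit versus DMSO.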
# [14] = CCTE_Shafer_MEA_dev_burst_duration_mean: CCTE's Neural Network Formation Assay for Mean Burst Duration, Shafer Lab (AID 2284045);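 on AC50: curve fitted for loss meaning shorter burst duration than DMSO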
# How it was run: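 Mean single-electrode burst duration (first to last spike), averaged over bursting electrodes per well, then integrated as area-under-curve across recordings at days 5, 7, 9 and 12. Rat cortical cultures on MEAs, compound present from plating, refreshed at feeds.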
# [15] = CCTE_Shafer_MEA_dev_interburst_interval_mean: CCTE's Neural Network Formation Assay for Mean Interburst Interval, Shafer Lab (AID 2284046);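 further: well-mean interburst interval of bursting electrodes as AUC over four recording days; curve fitted for decrease in interburst interval relative to DMSO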
# How it was run: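 Primary rat cortical neurons on PEI-coated 48-well MEA plates (laminin added with cells at plating) (16 electrodes/well), exposed from plating day 0 with renewal at DIV 5 and 9. Mean inter-burst interval averaged over bursting electrodes, AUC across days 5, 7, 9, 12; DMSO baseline.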
# [16] = CCTE_Shafer_MEA_dev_inter_network_spike_interval_mean: CCTE's Neural Network Formation Assay for Mean Inter-network Spike Interval, Shafer Lab (AID 2284047);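 on AC50: potency for a decrease in mean inter-network spike interval below DMSO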
# How it was run: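 Mean time between consecutive network-spike peaks, recorded extracellularly (adaptive spike detection) on DIV 5, 7, 9 and 12, summarized as trapezoidal AUC. Rat cortical cultures on MEAs dosed continuously days 0–12, re-dosed at feeds; loss-of-signal fit relative to DMSO.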
# [17] = CCTE_Shafer_MEA_dev_network_spike_number: CCTE's Neural Network Formation Assay for Number of Network Spikes, Shafer Lab (AID 2284048);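 further: synchronized bursts across electrodes counted on days 5 7 9 12 and integrated as AUC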;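 on AC50: fit as a loss of signal meaning fewer network spikes than DMSO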
# How it was run: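 Number of network spikes (coordinated firing across electrodes) recorded on days 5, 7, 9 and 12 and summarised as area under the curve. Rat cortical cultures on MEA, continuous compound exposure with full medium/treatment exchange at DIV 5 and 9.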
# [18] = CCTE_Shafer_MEA_dev_network_spike_peak: CCTE's Neural Network Formation Assay for Mean Number of Electrodes in Network Spike, Shafer Lab (AID 2284049);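 on AC50: fitted for loss of signal meaning fewer electrodes in network spikes than DMSO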
# How it was run: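 Rat cortical primary culture, 1.5 x 10^5 cells/well, 48-well MEA (16 electrodes/well). Dosing day 0 through DIV 12, full media/compound exchange DIV 5, 9. AxIS adaptive spike detection; AUC over days 5/7/9/12; loss-of-signal vs DMSO.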
# [19] = CCTE_Shafer_MEA_acute_synchrony_index: CCTE's Neural Acute Assay for Synchrony, Shafer Lab (AID 2284027);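 further: network synchrony index of spontaneous spiking in primary rat cortical neurons on MEAs; fitted for loss of signal so actives lower synchrony relative to DMSO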
# How it was run: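 Plates equilibrated 20 min at 37 C, baseline recorded 40 min, compound (0.03-40 uM) added, then 40 min more recorded. Cells: primary rat cortical neurons, DIV 13 or 15. Per-well synchrony index change analysed in negative direction against DMSO.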
# [20] = test system: DIO2 (gene 1734); test: CCTE_GLTED_hDIO2: CCTE's human Deiodinase 2 (DIO2) Inhibition Assay, Great Lakes Toxicology and Ecology Division (GLTED) Lab (AID 2284050; active means hit-call score of the fitted dose curve at least 0.9, where 1 is the maximum)
# How it was run: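 Inhibition is judged by reduced iodide release: uninhibited human DIO2 frees iodide from substrate over 3 h, measured afterward by Sandell-Kolthoff colorimetry. Iodinated chemicals or nitrite, iron and thiocyanate may interfere.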
smiles,measurement,setting,value
CC(C)N(c1ccccc1)C(C)C,outcome,[1],inactive
same,outcome,[2],inactive
same,outcome,[3],inactive
same,outcome,[4],inactive
same,outcome,[5],inactive
Cc1cccc(O)c1,outcome,[1],inactive
same,outcome,[2],inactive
same,outcome,[3],inactive
same,outcome,[4],inactive
same,outcome,[5],inactive
C1CCCNCC1,outcome,[1],inactive
same,outcome,[2],inactive
same,outcome,[3],inactive
same,outcome,[4],inactive
same,outcome,[5],inactive
CC(C)C(=O)c1ccccc1,outcome,[1],inactive
same,outcome,[2],inactive
same,outcome,[3],inactive
same,outcome,[4],inactive
same,outcome,[5],inactive
C[C@]12CC[C@@H]3c4ccc(O)cc4CC[C@H]3[C@@H]1CC[C@@H]2O,outcome,[6],inactive
same,outcome,[7],inactive
same,outcome,[8],inactive
same,outcome,[9],inactive
same,AC50,[10],10 µM (active) and 13.5 µM (active)
same,outcome,[11],inactive
same,AC50,[12],10 µM (active)
same,outcome,[13],inactive
same,outcome,[14],inactive
same,outcome,[15],inactive
same,outcome,[16],inactive
same,outcome,[17],inactive
same,outcome,[18],inactive
CCCCCCCCCCCCN1CCOCC1,outcome,[1],inactive
same,outcome,[2],inactive
same,outcome,[3],inactive
same,outcome,[4],inactive
same,outcome,[5],inactive
CCCO[Si](OCCC)(OCCC)OCCC,outcome,[19],inactive
c1ccc2scnc2c1,outcome,[1],inactive
same,outcome,[8],inactive
same,outcome,[9],inactive
same,outcome,[3],inactive
same,outcome,[10],inactive
same,outcome,[5],inactive
same,outcome,[11],inactive
same,outcome,[13],inactive
same,outcome,[14],inactive
same,outcome,[15],inactive
same,outcome,[16],inactive
same,outcome,[17],inactive
same,outcome,[18],inactive
CCCCOCCOCCO,outcome,[19],inactive
same,outcome,[1],inactive
same,outcome,[3],inactive
same,outcome,[4],inactive
same,outcome,[5],inactive
CC(C)(CO)CO,outcome,[19],inactive
c1ccc(OCCOc2ccccc2)cc1,outcome,[19],inactive
C#C[C@]1(O)CC[C@H]2[C@@H]3CCc4cc(O)ccc4[C@H]3CC[C@@]21C,AC50,[6],135 µM (active)
same,AC50,[7],116 µM (active)
same,AC50,[2],77.6 µM (active)
same,AC50,[4],93.7 µM (active)
CCn1cc(C(=O)O)c(=O)c2ccc(C)nc21,outcome,[19],inactive
O=C(c1ccc(OCCN2CCCCC2)cc1)c1c(-c2ccc(O)cc2)sc2cc(O)ccc12,AC50,[19],36.8 µM (active)
same,AC50,[20],99.1 µM (active)
CC(CCO)CC(C)(C)C (stereo not given),outcome,[1],inactive
same,outcome,[2],inactive
same,outcome,[3],inactive
same,outcome,[4],inactive
same,outcome,[5],inactive
OC[C@H]1O[C@@H](O[C@H]2[C@H](O)[C@@H](O)[C@H](O)O[C@@H]2CO)[C@H](O)[C@@H](O)[C@H]1O,outcome,[1],inactive
same,outcome,[2],inactive
same,outcome,[3],inactive
same,outcome,[4],inactive
same,outcome,[5],inactive
CC(C)CCCC(C)(C)O,outcome,[19],inactive
NC(N)=S,outcome,[1],inactive
same,outcome,[2],inactive
same,outcome,[3],inactive
same,outcome,[4],inactive
same,outcome,[5],inactive
N[C@@H](CCC(=O)O)C(=O)O,outcome,[19],inactive
same,outcome,[8],inactive
same,outcome,[9],inactive
same,outcome,[11],inactive
same,outcome,[12],inactive
same,outcome,[13],inactive
same,outcome,[14],inactive
same,outcome,[15],inactive
same,outcome,[16],inactive
same,outcome,[18],inactive
CC(=O)c1ccc(C)cc1,outcome,[19],inactive
CC(=O)CC(=O)N(C)C,outcome,[1],inactive
same,outcome,[2],inactive
same,outcome,[3],inactive
same,outcome,[4],inactive
same,outcome,[5],inactive
CC/C(=C(\c1ccccc1)c1ccc(OCCN(C)C)cc1)c1ccccc1,AC50,[19],14.8 µM (active)
same,outcome,[19],inactive
same,AC50,[6],7.84 µM (active)
same,AC50,[7],74.1 µM (active)
same,AC50,[8],32.9 nM (active)
same,AC50,[9],1.98 µM (active)
same,AC50,[10],329 nM (active)
same,AC50,[11],122 nM (active)
same,AC50,[12],0.203 µM (active)
same,AC50,[13],307 nM (active)
same,AC50,[14],30.4 nM (active)
same,AC50,[15],1.03 µM (active)
same,AC50,[16],57.8 nM (active)
same,AC50,[17],1.87 µM (active)
same,AC50,[18],209 nM (active)
same,AC50,[20],46.5 µM (active) and 46.3 µM (active)
C=C(C)C(N)=O,outcome,[1],inactive
same,outcome,[2],inactive
same,outcome,[3],inactive
same,outcome,[4],inactive
same,outcome,[5],inactive
CCCCN(CCO)CCO,outcome,[19],inactive
